Peg3 promoter: reduces Peg3 promoter-driven luciferase expression in HeLa; HeLa PEG-Prom luciferase reporter, luminescence, overnight; inhibition, % at 20 µM; 1.7% of 360,000 active;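 active = inhibition of at least 50% at 20 µM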
CF NFkB inh: blocks PAF-induced NF-kB reporter in cystic fibrosis cells | KKLEB NF-kB-GFP reporter, GFP fluorescence overnight | inhibition, % at 5 µM | 0.86% of 360,000 active;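 active = at least 50% inhibition at 5 µM, scaled per plate between neutral and stimulator controls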;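 note: PAF is a Pseudomonas aeruginosa culture filtrate used as stimulus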
PPC-1+TRAIL kill: kills PPC-1 cancer cells in the presence of TRAIL | PPC-1 cells + TRAIL, ATPLite viability luminescence | cell killing (% activity), % at 4 µM or 5 µM | 0.41% of 220,000 active | AID 1443;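 active = cell killing above 50% in the first pass at 4 µM, then a duplicate retest at 5 µM averaging 50% or more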
C8 TRAIL sens: sensitizes caspase-8 expressing cells to TRAIL. inhibition (viability loss, TRAIL sensitization), % at 10 µM. 1% of 360,000 active. AID 624354. NB7+C8 cells + TRAIL, ATPlite viability luminescence;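 active = compounds causing at least 50% loss of cell viability in the single-dose screen, relative to plate controls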
KKLEB cytotox: CF airway cell cytotoxicity counter-screen. activity change (cytotoxicity), % at 5 µM. 0.36% of 360,000 active. KKLEB CF airway cells viability, ATPlite luminescence, overnight; hits give low values; cells stimulated with P. aeruginosa culture filtrate. AID 602141;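 active = corrected activity change at or below -50% at 5 µM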
HIF-2a block: blocks HIF-2a reporter activity; inhibition, % at 18.8 µM; AID 624352; 0.72% of 360,000 active; 786-0 RCC cells HIF-2a reporter, luciferase luminescence, overnight;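 active = inhibition of the luminescence signal of 40% or more relative to plate controls, in a single-dose primary screen at 18.75 µM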
CF NFkB inh conf: confirmation of cystic fibrosis induced NF-kB inhibitors; shares compounds with CF NFkB inh; 64% of 1,300 active; KKLEB CF airway cells, PAF-induced NF-kB-GFP fluorescence, overnight; inhibition, % at 5 µM; in the data active = inhibition above about 40%;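 note: stimulus PAF is a Pseudomonas aeruginosa filtrate and not platelet activating factor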
Of the large screens only hits and unclear results are named; the others gave an inactive call (follow-up assays come after a bar, where shown). In the library only some 3.1% were active in any assay of this set; here they are far more common.

CCc1nc(Cl)c(C#N)c2c1CCCC2	CF NFkB inh 55 | CF NFkB inh conf 75
CCc1ccc(N2CC(C(=O)Nc3ccccc3N3CCCC3)CC2=O)cc1 (configuration not stated)	none (no result: PPC-1+TRAIL kill)
CS(=O)(=O)n1nc(OC(=O)c2cccc3ccccc23)cc1N	CF NFkB inh 66 | CF NFkB inh conf inactive
Cc1nc2sc3c(NCc4ccco4)ncnc3c2c2c1COC(C)(C)C2	CF NFkB inh 72 | CF NFkB inh conf inactive
CC(C)C[C@@H](CN1CCCC1CN1C(=S)NC[C@@H]1Cc1ccc(O)cc1)N1C[C@H](Cc2ccc(O)cc2)N(CCc2ccccc2)C1=S (some centres not stated)	Peg3 promoter 91.1, CF NFkB inh 59.3 (no result: PPC-1+TRAIL kill) | CF NFkB inh conf 61.0
C=C(CCC(=O)c1ccccc1)C(=O)c1ccccc1	Peg3 promoter 63, CF NFkB inh 80 | CF NFkB inh conf inactive
CNc1ccc2ncc(-c3cccc(C(=O)N(C)C)c3)n2n1	CF NFkB inh 85.6 (no result: PPC-1+TRAIL kill) | CF NFkB inh conf 98.4
C[C@@H]1C[C@H]2[C@@H]3CCC4=CC(=O)C=C[C@]4(C)[C@@]3(Cl)[C@@H](O)C[C@]2(C)[C@@]1(OC(=O)c1ccco1)C(=O)CCl	Peg3 promoter 68, CF NFkB inh 89 (no result: PPC-1+TRAIL kill) | CF NFkB inh conf inactive
CC(C)[C@H](CO)Nc1nc(NCc2ccc(S(N)(=O)=O)cc2)c2ncn(C(C)C)c2n1	CF NFkB inh 71 | CF NFkB inh conf 104
COc1cccc2c(SCC(=O)N/N=C/c3ccccc3)cc(C)nc12	CF NFkB inh 54 | CF NFkB inh conf 61
COCCN(C(=O)c1ccc(N2C(=O)c3ccccc3C2=O)cc1)c1c(N)n(CC(C)C)c(=O)[nH]c1=O	none (no result: PPC-1+TRAIL kill)
c1ccc(-c2nc3ccccc3[nH]2)cc1	none (no result: PPC-1+TRAIL kill)
c1ccc(C[C@H]2CNCCN2CC2(c3ccccc3)CC2)cc1	none (no result: PPC-1+TRAIL kill)
C[C@@]12CCC=C[C@H]1[C@H](c1ccc3ccccc3c1Br)N(Cc1ccccc1)C2=O	CF NFkB inh 57 | CF NFkB inh conf 40
CC1=Nc2ccccc2/C1=C/c1c(C)[nH]c2ccccc12	Peg3 promoter 91, CF NFkB inh 53 (no result: PPC-1+TRAIL kill) | CF NFkB inh conf inactive
CCOc1ccc(/C=N/NC(=O)c2cc(-c3ccco3)nc3ccccc23)cc1	none
Cc1noc(C)c1S(=O)(=O)Nc1ccc2c(c1)C(=O)N([C@H](C)CO)C[C@H](C)[C@@H](CN(C)C(=O)CCCN(C)C)OCCCC[C@@H](C)O2	none (no result: PPC-1+TRAIL kill)
CC(=O)Nc1ccc(N(C(=O)CNC(=O)c2cccs2)C(C(=O)NCC2CCCO2)c2ccccc2)cc1 (configuration not stated)	none (no result: PPC-1+TRAIL kill)
CC(C)C[C@H]1CNC(=S)N1C[C@H]1CCCN1C[C@H](Cc1ccccc1)N1C[C@H](Cc2ccc(O)cc2)N(CC2CCCCC2)C1=S	Peg3 promoter 92.9, CF NFkB inh 65.1, C8 TRAIL sens 67.8 (no result: PPC-1+TRAIL kill) | CF NFkB inh conf inactive
CCCOc1ccc(CSc2nnc(CCC)n2N)cc1	none
O=C(NCc1ccccc1)C(C1CC1)n1c(=O)c(-c2cc3ccccc3[nH]2)nc2ccccc21 (configuration not stated)	none (no result: Peg3 promoter, CF NFkB inh, PPC-1+TRAIL kill, KKLEB cytotox)
O=C(C[C@@H]1C=C[C@@H](NC(=O)c2cccnc2)[C@@H](CO)O1)NCc1ccncn1	none (no result: Peg3 promoter, CF NFkB inh, PPC-1+TRAIL kill, KKLEB cytotox)
Oc1ccc(C[C@H]2CNC(=S)N2CC2CCCN2C[C@H](Cc2ccc(O)cc2)N2C[C@H](Cc3ccccc3)N(CC3CCCCC3)C2=S)cc1 (some centres not stated)	Peg3 promoter 91.9, CF NFkB inh 51.5 (no result: PPC-1+TRAIL kill) | CF NFkB inh conf 45.4
O=C(CCn1nnnc1CN1CCOCC1)N1CCC(c2cccc(Cl)c2)C1 (configuration not stated)	none (no result: PPC-1+TRAIL kill)
C[C@H](CO)N1C[C@H](C)[C@@H](CN(C)C(=O)Nc2ccc(C(F)(F)F)cc2)Oc2c(NS(=O)(=O)c3ccccc3)cccc2C1=O	none (no result: PPC-1+TRAIL kill)
Cc1ccc(N=Cc2cc3c(cc2O)OC(N)=C(C#N)C3c2ccccc2)cc1 (configuration not stated)	CF NFkB inh 54 | CF NFkB inh conf 74
CC(C)c1ccc(NC(=O)Nc2nc(C(N)CCc3ccccc3)cs2)cc1 (configuration not stated)	Peg3 promoter 98, CF NFkB inh 54, C8 TRAIL sens 95 (no result: PPC-1+TRAIL kill) | CF NFkB inh conf inactive
CCOC(=O)c1ccc(N=c2sc(C(=O)OC)cc(=O)n2CCCN2CCOCC2)cc1	none
Oc1cc2c(cc1C(c1ccc(Cl)c(Cl)c1)N1CCCC1)OCO2 (configuration not stated)	CF NFkB inh 63.9 | CF NFkB inh conf 44.1
CCCc1nc(Cl)c(C#N)c2c1CCCC2	CF NFkB inh 68 | CF NFkB inh conf 76

Assay outcomes: PubChem, Sanford-Burnham Center for Chemical Genomics
